CHRM1 PAM: potentiates human M1 receptor response to acetylcholine | P11229 | CHO-K1 hM1, Fluo-8 calcium fluorescence, ACh EC20; 0% = ACh EC20, 100% = maximal ACh | activation, % at 3 µM | 360,000 compounds, 0.088% hits | AID 588819; in the data active means activation above about 19%, passing the limit was not always enough
Target sequence (P11229 whole entry, looked up): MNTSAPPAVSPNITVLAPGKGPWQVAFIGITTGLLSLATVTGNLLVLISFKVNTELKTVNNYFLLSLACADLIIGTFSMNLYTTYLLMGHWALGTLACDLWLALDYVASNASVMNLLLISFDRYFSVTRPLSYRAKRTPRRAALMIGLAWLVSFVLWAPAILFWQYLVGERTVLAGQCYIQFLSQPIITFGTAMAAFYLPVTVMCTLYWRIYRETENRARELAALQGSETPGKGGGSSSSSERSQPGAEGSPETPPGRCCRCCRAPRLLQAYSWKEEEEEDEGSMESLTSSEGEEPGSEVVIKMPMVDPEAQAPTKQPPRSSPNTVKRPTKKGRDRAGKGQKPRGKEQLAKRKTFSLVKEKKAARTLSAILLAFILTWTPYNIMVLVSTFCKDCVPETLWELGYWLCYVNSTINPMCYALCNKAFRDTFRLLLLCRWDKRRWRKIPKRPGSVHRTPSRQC
M1 antag: antagonists of human M1 muscarinic receptor; P11229; CHO-K1 hM1, Fluo-8 calcium fluorescence, ACh EC80 antagonist; inhibition, % at 3 µM; 360,000 compounds, 1.3% hits;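 active means percent inhibition above its own plate's cutoff, namely the mean of that plate's compound wells plus 3 SD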;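 further: peak over basal fluorescence ratio during 140 s after agonist addition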
CHO-K1 Ca PAM: M1 PAM counterscreen hit in parental CHO-K1 cells | ATP EC20, Fluo-8 calcium fluorescence; 0% at ATP EC20, 100% at ATP max | activation, % at 3 µM | 360,000 compounds, 0.02% hits | AID 602247;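 active means activation above the run cutoff, the mean activation of all test compounds plus 3 SD, cut at about 40% in these data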;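 further: peak over basal fluorescence ratio in a 140 s read after ATP addition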
M1 ag: activates human CHRM1 receptor; P11229; CHO-K1 hM1, Fluo-8 calcium fluorescence, agonist mode; 0% DMSO, 100% acetylcholine EC100; activation, % at 3 µM; 360,000 compounds, 0.33% hits; AID 588814;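 active means activation above the run's mean compound activation plus 3 SD, cut at about 16% in these data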;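 further: peak over basal fluorescence ratio within a 140 s kinetic read after compound addition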
CHO-K1 Ca ag: nonselective activator or artifact in parental CHO-K1 cells; Fluo-8 calcium fluorescence; scaled to maximal ATP response, vehicle zero; activation, % at 3 µM; 360,000 compounds, 0.48% hits; in the data active means activation above about 15%;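 further: untransfected CHO-K1 host cells lacking M1 receptor as counterscreen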
CHO-K1 Ca antag: counter-screen for M1 antagonists: effect in parental CHO-K1 cells | ATP-induced calcium, Fluo-8 fluorescence | inhibition, % at 3 µM | 360,000 compounds, 0.6% hits | AID 602250;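 active means inhibition above a per-plate cutoff, the plate's mean sample inhibition plus 3 SD, cut at about 24% in these data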
A number is an active result; i = inactive; nt = no result shown. In the library only some 2.3% were active in any assay of this set; here they are far more common.

SMILES	CHRM1 PAM	M1 antag	CHO-K1 Ca PAM	M1 ag	CHO-K1 Ca ag	CHO-K1 Ca antag
CN(C(=O)CSc1nc2ccccc2n1C)C1CCS(=O)(=O)C1 (stereo unspecified)	i	29.1	i	i	i	i
O=C(O)c1ccccc1C(=O)Nc1ccc(Br)c2cccnc12	i	i	i	i	i	i
CC(C)c1ccc(NC2CCCN(C(=O)CCN3CCCCO3)C2)cc1 (stereo unspecified)	i	i	i	i	i	i
O=C(NCc1ccccc1)C(c1cccnc1)N(C(=O)c1csnn1)c1ccccc1 (stereo unspecified)	i	i	i	i	i	i
CCN1CCN(CC2CC3C=CC2C3)CC1 (stereo unspecified)	i	i	i	i	i	i
CC[N+](C)(C)c1cccc(O)c1	i	i	i	16.0	i	i
CCOc1cc2[nH]c(=O)n(Cc3ccccc3)c(=O)c2cc1OCC	i	i	i	i	i	26
CC1=C(C(=O)N(C(C)C)C(C)C)CC(CC(=O)NCCN2CCOCC2)C(=O)N1CCCN1CCCC1=O (stereo unspecified)	i	i	i	i	i	26.2
O=S(=O)(NC1=NCCCCC1)c1cc(F)ccc1F	i	i	i	i	i	i
CCOC(=O)c1cnc2ccc(OCC)cc2c1N1CCN(c2ccccc2OC)CC1	i	34	i	i	i	i
COC(=O)c1ccccc1NC(=O)NCc1ccncc1	i	i	i	i	16.5	i
CCN(CC)CCNC(=O)c1ccc(Cl)c(S(=O)(=O)Nc2ccc(Cl)cc2)c1	i	i	i	i	i	i
CC(c1ccccc1C(O)(c1ccccc1)c1ccccc1)N(C)C (stereo unspecified)	i	i	i	i	23	i
C#CCOCCOCCOCCNc1nc(N2CCN(C(=O)CCCCCCCCCCNC(=O)[C@@H](CCC(=O)O)n3cc(CCCCCN)nn3)CC2)nc(N2CCN(C(=O)CCCCCCCCCCNC(=O)[C@H](CCCCN)n3cc(C[C@@H](C)CC)nn3)CC2)n1	i	i	i	20	i	i
CC(=O)c1ccc(OCC(=O)OCC(=O)Nc2sccc2C(N)=O)cc1	i	35	i	i	17	i
Nc1nnn(CC(=O)N/N=C/C=C/c2ccccc2)n1	i	i	i	i	i	i
Cc1ccc(Nc2nc(N)nc(N)c2N=O)cc1C	i	i	i	i	i	i
CCc1nc(SCC(=O)c2cccs2)c2oc3ccccc3c2n1	i	i	i	i	i	26.2
COc1ccccc1-c1nnc(Nc2nc3c(OC)cccc3s2)o1	i	i	i	i	i	i
OC[C@H]1O[C@@H](n2cnc3c(NCc4ccco4)ncnc32)[C@H](O)[C@@H]1O	i	i	i	35.2	i	i
COc1ccc(-c2c[n+]3c(n2-c2ccccc2)SCC3)cc1OC	i	i	i	i	i	i
CN(C)c1ccc(/C=C/C=N/Nc2nc(N3CCOCC3)nc(N3CCOCC3)n2)cc1	i	i	i	i	i	i
CCOC(=O)c1ccc(CNCc2ccc(Br)cc2)cc1	i	65	i	i	i	i
CCCCN=CC1=C(O)CC(c2ccccc2)CC1=O (stereo unspecified)	i	i	i	i	i	i
Cc1ccc(NC(=O)COC(=O)Cc2ccccc2)cc1S(=O)(=O)N1CCOCC1	i	i	i	i	i	i
SMILES	CHRM1 PAM	M1 antag	CHO-K1 Ca PAM	M1 ag	CHO-K1 Ca ag	CHO-K1 Ca antag
COc1ccc(CN2CCCC(C(=O)c3cccc(OC(C)C)c3)C2)cc1Cn1cccn1 (stereo unspecified)	i	37	i	i	i	i
COc1ccccc1NS(=O)(=O)c1cccc(NC(=O)Nc2cccc(Cl)c2)c1	i	i	i	i	i	33.6
CC[n+]1c(/C=C/c2cc([N+](=O)[O-])ccc2O)ccc2ccccc21	i	i	i	i	i	24
Nc1nc2cc3c(cc2cc1C(=O)NCc1ccc(F)cc1)OCO3	nt	nt	i	nt	i	i
CC(C)(C)NCc1cc(Cl)ccc1OCc1ccccc1F	i	i	i	i	15	i
CC1NC(=O)c2cc3ccccc3cc2-n2c1nc1ccc(F)cc1c2=O (stereo unspecified)	i	i	i	i	i	i
CC1=NN(c2ccccc2)C(=O)/C1=C\C=C1\N(C)c2ccccc2C1(C)C	i	i	i	i	i	i

Screening results: PubChem BioAssay, The Scripps Research Institute Molecular Screening Center
